Results from PubChem BioAssay AID1159580 (chemical genetic matrix, 2015).
Where “and” joins values, the source holds several entries; their conditions need not be identical. Identical values can stand only once. In all, about 5,500 compounds went through this assay and about 2,000 (36%) were called active. Not shown: some 18% with an inconclusive outcome. Rule as the data show it: active = normalized growth mostly below about 0.91 (no sharp cut-off); inconclusive = no clear call, values can overlap the other calls; inactive = mostly above about 0.92. The list shows a part of the results.

Assay: chemical genetic growth profiling, strain panel (AID 1159580);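 also: tested at 20 µM; growth read once vehicle control cultures reached saturation at 30 °C; 1 = growth at the plate median or of vehicle wells; lower values mean less growth of the strain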
Settings: S. cerevisiae deletion strains, growth OD

Measured: normalized growth

CN1CCN(CCC=C2c3ccccc3Sc3ccc(S(=O)(=O)N(C)C)cc32)CC1
active: locus YAL026C, strain drs2, stronger effect = lower value 0.767 | locus YDR137W, strain rgp1, stronger effect = lower value 1.23 [resistant] | locus YDR318W, strain mcm21, stronger effect = lower value 0.911 | locus YDR388W, stronger effect = lower value 0.922 | locus YDR392W, strain spt3, stronger effect = lower value 0.456 | locus YER155C, strain BEM2 (second series), stronger effect = lower value 0.681 | locus YGL253W, strain hxk2, stronger effect = lower value 0.889 | locus YGR252W, strain gcn5, stronger effect = lower value 0.711 | locus YHR142W, strain chs7, stronger effect = lower value 0.86
inactive: locus YAL013W, strain DEP1, stronger effect = lower value 1.01 | locus YAL021C, strain ccr4, stronger effect = lower value 0.987 | locus YAL030W, strain snc1, stronger effect = lower value 0.991 | locus YBL061C, strain skt5, stronger effect = lower value 0.973 | locus YBR009C, strain hhf1, stronger effect = lower value 0.931 | locus YBR021W, strain FUR4, stronger effect = lower value 0.978 | locus YBR023C, strain chs3, stronger effect = lower value 0.919 | locus YBR171W, strain sec66, stronger effect = lower value 1.01 | locus YBR229C, strain ROT2, stronger effect = lower value 1.01 | locus YBR231C, strain swc5, stronger effect = lower value 0.945 | locus YBR279W, strain paf1, stronger effect = lower value 0.964 | locus YCL011C, strain gbp2, stronger effect = lower value 1.01 | locus YCL016C, strain dcc1, stronger effect = lower value 0.971 | locus YCL029C, strain bik1, stronger effect = lower value 0.978 | locus YCL061C, strain MRC1, stronger effect = lower value 0.953 | locus YCL069W, strain vba3, stronger effect = lower value 0.971 | locus YCR088W, strain abp1, stronger effect = lower value 1.01 | locus YDL005C, strain med2, stronger effect = lower value 0.996 | locus YDL035C, strain GPR1, stronger effect = lower value 1 | locus YDL040C, strain nat1, stronger effect = lower value 0.993 | locus YDL074C, strain BRE1, stronger effect = lower value 0.989 | locus YDL101C, strain DUN1, stronger effect = lower value 1 | locus YDL134C, strain PPH21, stronger effect = lower value 1 | locus YDL185W, strain tfp1, stronger effect = lower value 0.989 | locus YDL192W, strain arf1, stronger effect = lower value 0.991 | locus YDR001C, strain nth1, stronger effect = lower value 1.01 | locus YDR069C, strain doa4, stronger effect = lower value 1 | locus YDR101C, strain arx1, stronger effect = lower value 0.95 | locus YDR150W, strain NUM1, stronger effect = lower value 1.02 | locus YDR159W, strain sac3, stronger effect = lower value 0.936 | locus YDR162C, strain NBP2, stronger effect = lower value 1 | locus YDR195W, strain ref2 1.1 | locus YDR297W, strain sur2, stronger effect = lower value 0.975 | locus YDR334W, strain swr1, stronger effect = lower value 1.01 | locus YDR335W, strain msn5, stronger effect = lower value 0.953 | locus YDR502C, strain sam2, stronger effect = lower value 0.931 | locus YEL003W, strain gim4, stronger effect = lower value 1.01 | locus YEL037C, strain rad23, stronger effect = lower value 1 | locus YEL061C, strain CIN8 (second series), stronger effect = lower value 0.998 | locus YEL061C, strain CIN8, stronger effect = lower value 1.02 | locus YER015W, strain faa2, stronger effect = lower value 0.985 | locus YER016W, strain bim1, stronger effect = lower value 0.992 | locus YER110C, stronger effect = lower value 0.977 | locus YER111C, strain swi4, stronger effect = lower value 0.988 | locus YER155C, strain BEM2, stronger effect = lower value 0.999 | locus YER167W, strain BCK2, stronger effect = lower value 1 | locus YFR010W, strain ubp6, stronger effect = lower value 0.965 | locus YGL078C, strain dbp3, stronger effect = lower value 0.996 | locus YGL086W, strain mad1, stronger effect = lower value 0.946 | locus YGL167C, strain pmr1, stronger effect = lower value 1.01 | locus YGL173C, strain kem1, stronger effect = lower value 0.969 | locus YGL227W, strain vid30, stronger effect = lower value 1.02 | locus YGL240W, strain doc1, stronger effect = lower value 0.921 | locus YGL248W, strain PDE1, stronger effect = lower value 1 | locus YGR135W, strain pre9, stronger effect = lower value 0.904 | locus YHR013C, strain ard1, stronger effect = lower value 0.944 | locus YHR027C, strain rpn1, stronger effect = lower value 0.99 | locus YHR030C, strain SLT2, stronger effect = lower value 1.01 and 0.981 | locus YHR079C, strain IRE1 (second series), stronger effect = lower value 0.933 | locus YHR079C, strain IRE1, stronger effect = lower value 0.98 | locus YHR094C, strain hxt1, stronger effect = lower value 0.972 | locus YHR129C, strain ARP1, stronger effect = lower value 1.01 | locus YHR200W, strain rpn10, stronger effect = lower value 0.96 | locus YIL066C, strain RNR3, stronger effect = lower value 1.01 | locus YIL073C, strain SPO22, stronger effect = lower value 1.02 | locus YIL125W, strain kgd1, stronger effect = lower value 0.997 | locus YIR030C, strain dcg1, stronger effect = lower value 0.98 | locus YJL092W, strain hpr5, stronger effect = lower value 0.977 | locus YJL095W, strain BCK1 (second series), stronger effect = lower value 0.973 | locus YJL095W, strain BCK1, stronger effect = lower value 0.992 and 0.978 | locus YJL115W, strain asf1, stronger effect = lower value 1 | locus YJL129C, strain trk1, stronger effect = lower value 1.03 | locus YJL134W, strain LCB3, stronger effect = lower value 1.01 | locus YJL154C, strain vps35, stronger effect = lower value 1.01 | locus YJL164C, strain tpk1, stronger effect = lower value 0.972 | locus YJL166W, strain qcr8, stronger effect = lower value 0.979 | locus YJL168C, strain set2, stronger effect = lower value 0.971 | locus YJL187C, strain SWE1 (second series), stronger effect = lower value 1.01 | locus YJL187C, strain SWE1, stronger effect = lower value 0.994
